Assay results reported in PubChem BioAssay (NCI).
Compounds without any hit were thinned out: in the full panel of roughly 83,000, 20% have a hit.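 Activity criterion: percent growth below 10, measured after cells in 96-well plates were exposed to a single compound concentration for 48 hours.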 A number with no mark means an inactive call. Activity calls are given as the source filed them.

System: LOX IMVI melanoma
Assay: NCI-60 one-dose screen, 48 h (100 = growth as untreated, 0 = no growth, -100 = all killed)
Settings: 10 µM unless noted
Protocol: Growth inhibition of the LOX IMVI human tumor cell line is measured as a screen for anti-cancer activity. Cells are grown in 96 well plates and exposed to the test compound for 48 hours. Compounds are tested at a single concentration, which is 10^-5 M for most compounds. The reported endpoint is percent growth (GI% or GIPRCNT), where numbers from 0 - 100% represent growth inhibition, and numbers from -100% - 0 represent cell death. For example, a value of 40 represents 60% growth inhibition. A value of 0 means no net growth occurred over the course of the experiment. A value of -40 indicates 40% of cells at the beginning of the experiment died by the end of the experiment. A value of -100 means all cells are dead at the end of the experiment.
NCI-60 Human Tumor Cell Lines Screen was performed using the standard one-dose NCI protocol, which is described in more detail at https://dtp.cancer.gov/discovery_development/nci-60/default.htm.
Compounds with GIPRCNT values below 10 were considered active. Activity score was based on GIPRCNT using the following formula: […]
Score is 0 for GIPRCNT values of 100 or above, 50 for GIPRCNT values of 0, and 100 for GIPRCNT values of -100.

Row | Compound | growth
1 | Cc1ccc(C(=O)c2ccc(CC(=O)N=Nc3c(O)[nH]c4ccc(Br)cc34)n2C)cc1 | 88.9%
2 | Cc1nc2ccccc2c(/C=C/c2ccccc2)c1C(=O)/C=C/c1ccccc1 | -64.1% (active)
3 | Cc1ccc(-c2csc(N(C(=O)N3CCN(c4cc5c(cc4F)c(=O)c(C(=O)O)cn5C4CC4)CC3)c3ccccc3)n2)cc1 | 7.08% (active)
4 | O=C1NC(=O)/C(=C/c2c(-c3ccccc3)nc3sc(COc4ccccc4)nn23)S1 | 57%
5 | CNC(C)[C@H]1CCC2C3CC=C4C(=O)[C@@H](NC(=O)C=C(C)C)CC[C@]4(C)C3CC[C@@]21C (stereo not given in full) | -54% (active)
6 | CCOC(=O)C(=CNc1cnc(Nc2ccc(N3CCOCC3)cc2)nc1Oc1ccc(OC)cc1)C(=O)OCC | 39.3%
7 | COC(=O)c1cc(Br)ccc1O | 94.7%
8 | O=C(c1c[nH]c2ccccc12)c1n[nH]c(=S)n1-c1cccc(Br)c1 | 93.2%
9 | COc1cc(OC)cc(-c2ccc(-c3ccc(C(=N)N)o3)o2)c1 | -64.1% (active)
10 | CN(CCCNC(=O)CCOCCOCCOCCNC(=O)Cc1ccc2ccc3cccc4ccc1c2c34)CCCNc1cc(-c2ccc3ccccc3c2)nc2ccccc12 | -43.7% (active)
11 | CN(C)S(=O)(=O)Oc1ccc(-c2sc3cc(OS(=O)(=O)N(C)C)ccc3c2C(=O)c2ccc(OCCN3CCCCC3)cc2)cc1 | 32.7%
12 | CN(C)CCCC1(c2ccc(F)cc2)OCc2cc(-c3cc4ccccc4s3)ccc21 (stereo not given) | -93.6% (active)
13 | NS(=O)(=O)c1ccc(C(=O)NN2C(=O)c3c(Br)c(Br)c(Br)c(Br)c3C2=O)cc1 | 95.1%
14 | C=C1C(=O)O[C@H]2[C@H]1CC/C(COC(=O)c1ccc(C(=O)O)s1)=C\CC[C@@]1(C)O[C@@H]21 | -55.2% (active)
15 | N=C(N)c1ccc(-c2ccc(-c3cc(Cl)cc(Cl)c3)s2)nc1 | -75.6% (active)
16 | Cc1ncc(C(=O)Nc2ccc(CN3CCN(C)CC3)c(C(F)(F)F)c2)cc1C#Cc1cnc(N)c2ncccc12 | -3.58% (active)
17 | O=C1/C(=C/c2ccc(F)cc2)CN(C(=O)C(Cl)Cl)C/C1=C\c1ccc(F)cc1 | -90.2% (active)
18 | CN(C)CCCC1(c2ccc(F)cc2)OCc2cc(-c3ccc4cc[nH]c4c3)ccc21 (stereo not given) | -83.4% (active)
19 | CC1=CC(c2ccco2)=C2C(N)=NNC2N1 (stereo not given) | 98.3%
20 | CNC1=CC(=O)c2c(C(=O)OC)c(C)[n+]([O-])c(C)c2C1=O | 34.4%

Row | Compound | growth
21 | C/C=C(\C)C(=O)N[C@H]1C(O)C[C@]2(C)C3CC[C@@]4(C)C(CC[C@@H]4C(C)N(C)C)C3CCC2C1O (stereo not given in full) | -26.3% (active)
22 | Cc1cccc(N2CCC(=O)NC2=S)c1 | 97.2%
23 | C=CCN1C(=O)c2cccc3c(N4CCOCC4)ccc(c23)C1=O | 1.13% (active)
24 | C#CCOc1cccc(-c2ncnc3cc(NC(=O)C=C)ccc23)c1 | 34.1%
25 | CCCCCCCCCCCCCOC(=O)c1c(C)[nH]c(/C=C2\N=C(c3ccc[nH]3)C=C2OC)c1C | -56.4% (active)
26 | CN(C)c1ccc(/C=C(\C#N)c2cc3ccccc3[nH]2)cc1 | 27.6%
27 | O=C1/C(=C2\SC(=S)N(C3CC3)C2=O)SC(=S)N1C1CC1 | 88.8%
28 | C=C(C)[C@@H]1CCC[C@]2(C(=O)N3CCN(C)CC3)CC[C@]3(C)[C@@H](CC[C@@H]4[C@@]5(C)CC/C(=N\NC(=O)c6ccncc6)C(C)(C)[C@@H]5CC[C@]43C)[C@@H]12 | 89.3%
29 | COc1ccc(Cn2cc3c(c2-c2ccccc2)CCc2cnoc2-3)cc1 | 29.6%
30 | c1ccc(CCNc2c3ccccc3nc3ccccc23)cc1 | 17.6%
31 | c1ccc2c(c1)CCCc1nnc3nc4ccccc4n3c1-2 | 33.7%
32 | O=C(Nc1ncccc1OCc1ccccc1)NC1CCCCCC1 | 90.6%
33 | CCN1C(=O)N(CC)C2C1NC(=S)N2/N=C/c1ccc(OC)cc1 (stereo not given) | 49.2%
34 | Cc1cccc[n+]1C1c2ccccc2-c2ccccc21 | 97.8%
35 | C/C(=N\O)c1ccc(NC(=O)CSc2nnc(-c3cc(-c4ccc(S(N)(=O)=O)cc4)nc4ccccc34)n2-c2ccccc2)cc1 | 37.7%
36 | CC(=O)O[C@H]1C[C@@H]2C(C)(C)C(=O)CC[C@@]2(C)c2ccc(C(C)C)cc21 | 105%
37 | O=c1nc(-c2ccccc2)c2cc(-c3ccc(C(F)(F)F)nc3)ccc2[nH]1 | 93.1%
38 | FC(F)(F)Oc1cccc(-c2cnc3ccc(-c4ccncc4)nn23)c1 | 9.23% (active)
39 | CCOC(=O)c1c(C)nc2c(c1N)/C(=C/c1ccc(OC)cc1)C(=O)N2Cc1ccccc1 | 55.6%
40 | O=C(Nc1ccc(Cl)cc1)Oc1c(Cl)c(Cl)c(Cl)c(Cl)c1Cl | 86.1%
